BH1578 lux ind: inducers of Vibrio cholerae quorum light production without autoinducers, primary screen, BH1578 luxS cqsA deficient, single point; 350,000 compounds, 0.16% hits; V. cholerae BH1578 lux reporter, luminescence, 6 h; AID 588436, 2011; activation, % at 18.7 µM; in the data active means activation mostly above about 9.7%, no sharp cut-off
FBA Mtb inh: Mtb FBA enzyme inhibitors, primary screen, biochemical, fluorescence, strain H37Rv | inhibition, % at 1 µM | purified M. tuberculosis FBA, fluorescence read-out | Fructose-bisphosphate aldolase (Mycobacterium tuberculosis (strain ATCC 25618 / H37Rv)), … | AID 588726, 2011 | 360,000 compounds, 2.3% hits; in the data active means inhibition above about 27%;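 further: 0% = vehicle and 100% = reference inhibitor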
Target sequence (P9WQA3 whole entry, looked up): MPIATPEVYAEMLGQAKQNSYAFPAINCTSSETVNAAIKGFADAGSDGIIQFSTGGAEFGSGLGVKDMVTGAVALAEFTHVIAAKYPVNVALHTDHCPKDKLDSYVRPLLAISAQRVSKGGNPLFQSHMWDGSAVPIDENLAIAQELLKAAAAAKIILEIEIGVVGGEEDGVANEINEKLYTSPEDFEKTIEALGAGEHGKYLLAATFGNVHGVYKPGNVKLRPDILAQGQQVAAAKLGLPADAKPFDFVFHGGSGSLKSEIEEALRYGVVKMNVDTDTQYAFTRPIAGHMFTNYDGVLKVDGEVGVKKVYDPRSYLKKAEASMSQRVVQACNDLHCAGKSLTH
GDH-TPI counter: GDH-TPI coupling enzyme inhibitors, primary screen, artefact control for M. tuberculosis FBA inhibitor project, biochemical, absorbance, full deck | GDH-TPI coupled enzyme counterscreen, NADH absorbance | inhibition, % at 4.8 µM | 360,000 compounds, 1.2% hits; in the data active means inhibition above about 30%;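 further: 0% = DMSO wells and 100% = wells lacking the enzyme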
PrPC TRFRET: inhibitors of human cell surface prion protein PrPC, primary screen, cell-based, TR-FRET; TR-FRET read-out; inhibition, % at 13.8 µM; AID 720596, 2013; Major prion protein (Homo sapiens), P04156; 370,000 compounds, 0.43% hits; in the data active means inhibition above about 24%; further: 0% = median of the test wells and 100% = reference compound wells
3CLpro inhibitor: SARS-CoV 3CLpro protease inhibitors, primary screen, biochemical, quenched FRET; recombinant SARS-CoV 3CLpro, quenched FRET peptide cleavage; inhibition, % at 6 µM; 290,000 compounds, 0.14% hits; AID 1706, 2009; in the data active means inhibition above about 12%
PrPC confirm: confirmation of inhibitors of cell surface human prion protein, confirmation, cell-based, TR-FRET; cell surface PrPC level; inhibition, % at 13.8 µM; 1,500 compounds, 65% hits; shares compounds with PrPC TRFRET; in the data active means inhibition above about 25%
LD9 cytotox: cytotoxicity in LD9 cells, cytotoxicity control for cell surface PrPc inhibitor project, cell-based, luminescence, high throughput. luminescence viability. 1,500 compounds, 29% hits. inhibition, % at 13.8 µM. shares compounds with PrPC TRFRET; in the data active means inhibition above about 9.5%
* = called active by the depositor; i = inactive; x = no result given. The list is not random: actives were taken first. Their share in the collection is about 3.9%.

SMILES	BH1578 lux ind	FBA Mtb inh	GDH-TPI counter	PrPC TRFRET	3CLpro inhibitor	PrPC confirm	LD9 cytotox
O=C(CSc1nnc(NC(=O)c2ccccc2F)s1)NCc1ccc(F)cc1	0	-3	6	35*	-5	9	-8
O=C(NN=Cc1ccc(O)cc1)c1cc(-c2ccc(Cl)cc2)n[nH]1	x	x	x	26*	x	32*	4
CCNC(=O)C(Cc1ccccc1)NC(=O)OCc1ccccc1 (centres undefined)	9	-3	-1	-1	-3	x	x
CC(C)CC(NC(=O)c1ccc(Cl)cc1)C(=O)OCC(=O)c1ccc2c(c1)NC(=O)CO2 (centres undefined)	-1	4	-1	40*	5	53*	84*
CCCCN1CC(COC)Oc2cccc(F)c2S1(=O)=O (centres undefined)	i	2	5	0	x	x	x
COc1ccc(CNC(=O)c2cccc3c(-c4cccc(C(N)=O)c4)coc23)cc1OC	-1	1	1	37*	x	25*	28*
Cc1ccc(CNc2oc(C)nc2C#N)cc1	i	2	5	9	6	x	x
COc1ccc2cc3cc(C(=O)Nc4ccc5c(c4)OCO5)oc3nc2c1	-7	-2	9	-3	5	x	x
COc1ccc(Nc2nnc(-c3ccc(O)cc3)c3ccccc23)cc1C(N)=O	0	1	11	94*	-3	99*	3
N#CC(C#N)=C1C=CC=CN1/C(=C\c1ccco1)C(=O)c1ccccc1	0	3	34*	74*	-1	67*	79*
NC(=O)c1cn(C2OC(CO)C(O)C2O)c2ncnc(N)c12 (centres undefined)	-6	2	3	56*	1	58*	40*
CCCNC(=O)c1c(N)n(Cc2ccco2)c2nc3ccccc3nc12	x	x	x	x	0	x	x
Nc1cc(N)nc(SCc2ccccc2Cl)n1	-1	-2	-4	2	x	x	x
Cc1nnc2c(SC(C)C)nc3ccccc3n12	0	-3	9	33*	-2	47*	-8
NC(=O)c1cccc(-c2cc(Nc3ccc(OC(F)(F)F)cc3)ncn2)c1	i	0	13	51*	x	24	7
O=C1OCCN1C(=O)[C@H]1[C@H](c2ccccc2)C(c2ccccc2)=NN1c1ccccc1	i	10	4	4	x	x	x
O=C(Nc1cccnc1)c1cccc(S(=O)(=O)N2CCc3ccccc32)c1	0	2	1	3	10	x	x
O=C(COC(=O)CSc1cccc2cccc(Cl)c12)Nc1ncc(C(F)(F)F)cc1Cl	-3	2	8	31*	1	39*	1
CCN(CC(=O)Nc1c(F)cccc1F)C(=O)CCCSc1nc2ccccc2[nH]1	-1	3	-2	-7	x	x	x
COc1ccc(CCn2c(=N)c(C(=O)NCCN3CCOCC3)cc3c(=O)n4cccc(C)c4nc32)cc1OC	-3	2	8	-33	2	x	x
Cc1csc(SCC(=O)NCc2ccccc2Cl)n1	0	-1	3	2	2	x	x
O=C(COC(=O)c1cc(F)c(F)cc1Cl)NC1CC1	-2	3	2	-3	7	x	x
CCc1nc(SCC(=O)Nc2nc3c(s2)CCCC3)c2ccccc2n1	3	-1	11	30*	-1	72*	-9

Screening data (PubChem)
